The source made the active and inactive calls.

In PubChem BioAssay one finds composite z-score and z-score data, which are given here for five compounds.

The nature of experiment [1]: binders of probe aFSTL3 on microarray, primary screen, stem cell growth factor project, biochemical, small-molecule microarray, fluorescence 635/667 (AID 1064).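 Also: measures binding of the biotinylated anti-FSTL3 antibody to printed compounds.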 Conditions: higher = more signal.
Experiment [2] is described as follows: binders from COS7 lysate, DM2A8 probe, primary screen, torsin A project, cell lysate, small-molecule microarray, fluorescence 635/667 (AID 1065). To be noted: higher = more signal, COS7 lysate expressing mutant human TOR1A.
The nature of experiment [3]: binders of probe aFGF2 on microarray, primary screen, stem cell growth factor project, biochemical, small-molecule microarray, fluorescence 635/667 (AID 1067).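 Also: measures binding of biotinylated aFGF2 protein to printed compounds on slides; z-score merges feature fluorescence and signal-to-noise across triplicate slides.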 Conditions: higher = more signal.
Experiment [4] can be described thus: binders of probe aFGF10 on microarray, primary screen, stem cell growth factor project, biochemical, small-molecule microarray, fluorescence 635/667 (AID 1071).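 Also: score merges 667 nm spot intensity and signal to noise from triplicate slides.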 To be noted: higher = more signal.
Experiment [5] addresses Neurogenic locus notch homolog protein 2 (Homo sapiens) (UniProt Q04721). The experiment can be described thus: Notch2 binders on small-molecule microarrays, primary screen, biochemical, small-molecule microarray, 635 nm fluorescence, stem cell growth factors (AID 1073). To be noted: Notch2 binding, higher = more signal.
For experiment [6], the target named is Pro-neuregulin-1, membrane-bound isoform (Homo sapiens) (UniProt Q02297). Description: NRG1 binders on small-molecule microarrays, primary screen, psychiatric disease protein project, biochemical, small-molecule microarray, fluorescence 635/667 (AID 1075).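 Also: score combines 667 nm spot fluorescence with signal to noise.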 Conditions: NRG1 binding, 635 nm fluorescence, higher = more signal.
Experiment [7] deals with Neuregulin-1 EGF-like domain. The experiment can be described thus: binders of neuregulin-1 EGF-like domain, primary screen, biochemical, small-molecule microarray, 635 nm fluorescence (AID 1081).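 Also: binding of the protein to compounds printed on small-molecule microarray slides.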 Conditions: small-molecule microarray binding, higher = more signal.
Experiment [8] is described as follows: FRG1 promoter luciferase signal modulators, primary screen, FRG1 inhibition for FSHD, cell-based, C2C12 myotubes, firefly/Renilla luciferase, luminescence (AID 1084). Conditions: higher = more signal, called active from +8 up or from −8 down.
Experiment [9] in a line: binders of probe aFST on microarray, primary screen, stem cell growth factor project, biochemical, small-molecule microarray, fluorescence 635/667 (AID 1086).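 Also: score merges 667 nm fluorescence with signal-to-noise of each printed compound spot.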 To be noted: higher = more signal.
A short description of experiment [10]: binders of probe aHhip on microarray, primary screen, stem cell growth factor project, biochemical, small-molecule microarray, fluorescence 635/667 (AID 1087).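 Also: score merges spot fluorescence at 667nm with spot signal to noise ratio.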 To be noted: higher = more signal.
Experiment [11] deals with PRMT1 (protein arginine N-methyltransferase 1). The experiment can be described thus: PRMT1 binders on small-molecule microarrays, primary screen, biochemical, small-molecule microarray, 635 nm fluorescence (AID 1088).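 Also: binding of Prmt1 protein to compounds spotted on small-molecule microarray slides.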 Conditions: small-molecule microarray binding, higher = more signal.
The nature of experiment [12]: yeast growth modulation, basal conditions, primary screen, YJM789 clinical isolate, OD600, 24 h (AID 1089).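 Also: growth of clinical yeast isolate S. cerevisiae YJM 789 seeded 1000 cells per well; test concentration not given here.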 To be noted: S. cerevisiae YJM789 growth, higher = more signal, called active from +8 up or from −8 down.
A short description of experiment [13]: fission yeast growth modulation, primary screen, strain 972, OD600, 24 h, no modulator (AID 1090).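 Also: basal condition with compound alone and no growth modifier present; test concentration not given here.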 Conditions: S. pombe 972 growth, higher = more signal, called active from +8 up or from −8 down.
Experiment [14] can be described thus: S. cerevisiae growth modulation with rapamycin, primary screen, strain BY4716, OD600, 96 h (AID 1091). Also: test concentration not given here. Conditions: higher = more signal, called active from +8 up or from −8 down.
Experiment [15] has as its target Torsin-1A-interacting protein 2 (Homo sapiens) (UniProt Q8NFQ8). Description: LULL1 binders on small-molecule microarray, primary screen, cell lysate, human LULL1 lysate, 635/667 nm fluorescence (AID 1092).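 Also: score merges per-feature 667 nm fluorescence with signal-to-noise.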 To be noted: hLULL1 lysate binding, 635 nm fluorescence, higher = more signal.
Experiment [16] in a line: E. coli growth modulation, two-sided OD650, primary screen, E. coli filamentation project, strain DRC41, 24 h (AID 1093).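 Also: MC1000 strain lacking acrAB efflux and sulA so SOS filamentation is blocked; test concentration not given here.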 Conditions: OD650, 24 h, higher = more signal, called active from +8 up or from −8 down.
Experiment [17] can be described thus: small-molecule microarray binders of probe aLefty2, primary screen, biochemical, biotinylated probe, 635/667 nm fluorescence (AID 1094).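 Also: score merges spot fluorescence near 667 nm with spot signal-to-noise ratio.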 To be noted: higher = more signal.
Experiment [18] deals with Noggin (protein binding on small-molecule microarray). Description: Noggin binders on small-molecule microarray, primary screen, biochemical, 635/667 nm fluorescence (AID 1095).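 Also: score merges 667 nm feature fluorescence with signal to noise over triplicate slides.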 Conditions: 635 nm fluorescence, higher = more signal.
The target of experiment [19] is Neurogenic locus notch homolog protein 3 (Homo sapiens) (UniProt Q9UM47). Description: NOTCH3 binders on small-molecule microarray, primary screen, biochemical, 635/667 nm fluorescence (AID 1096). Conditions: NOTCH3 binding, 635 nm fluorescence, higher = more signal.
A short description of experiment [20]: small-molecule microarray binders of probe aEGFR, primary screen, biochemical, biotinylated probe, 635/667 nm fluorescence (AID 1097).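 Also: probe is a biotinylated anti-EGFR antibody binding compounds printed on slides; score combines fluorescence near 667 nm and signal to noise of each spot.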 To be noted: higher = more signal.

Neurogenic locus notch homolog protein 3 (Homo sapiens), sequence (Q9UM47 whole entry, looked up): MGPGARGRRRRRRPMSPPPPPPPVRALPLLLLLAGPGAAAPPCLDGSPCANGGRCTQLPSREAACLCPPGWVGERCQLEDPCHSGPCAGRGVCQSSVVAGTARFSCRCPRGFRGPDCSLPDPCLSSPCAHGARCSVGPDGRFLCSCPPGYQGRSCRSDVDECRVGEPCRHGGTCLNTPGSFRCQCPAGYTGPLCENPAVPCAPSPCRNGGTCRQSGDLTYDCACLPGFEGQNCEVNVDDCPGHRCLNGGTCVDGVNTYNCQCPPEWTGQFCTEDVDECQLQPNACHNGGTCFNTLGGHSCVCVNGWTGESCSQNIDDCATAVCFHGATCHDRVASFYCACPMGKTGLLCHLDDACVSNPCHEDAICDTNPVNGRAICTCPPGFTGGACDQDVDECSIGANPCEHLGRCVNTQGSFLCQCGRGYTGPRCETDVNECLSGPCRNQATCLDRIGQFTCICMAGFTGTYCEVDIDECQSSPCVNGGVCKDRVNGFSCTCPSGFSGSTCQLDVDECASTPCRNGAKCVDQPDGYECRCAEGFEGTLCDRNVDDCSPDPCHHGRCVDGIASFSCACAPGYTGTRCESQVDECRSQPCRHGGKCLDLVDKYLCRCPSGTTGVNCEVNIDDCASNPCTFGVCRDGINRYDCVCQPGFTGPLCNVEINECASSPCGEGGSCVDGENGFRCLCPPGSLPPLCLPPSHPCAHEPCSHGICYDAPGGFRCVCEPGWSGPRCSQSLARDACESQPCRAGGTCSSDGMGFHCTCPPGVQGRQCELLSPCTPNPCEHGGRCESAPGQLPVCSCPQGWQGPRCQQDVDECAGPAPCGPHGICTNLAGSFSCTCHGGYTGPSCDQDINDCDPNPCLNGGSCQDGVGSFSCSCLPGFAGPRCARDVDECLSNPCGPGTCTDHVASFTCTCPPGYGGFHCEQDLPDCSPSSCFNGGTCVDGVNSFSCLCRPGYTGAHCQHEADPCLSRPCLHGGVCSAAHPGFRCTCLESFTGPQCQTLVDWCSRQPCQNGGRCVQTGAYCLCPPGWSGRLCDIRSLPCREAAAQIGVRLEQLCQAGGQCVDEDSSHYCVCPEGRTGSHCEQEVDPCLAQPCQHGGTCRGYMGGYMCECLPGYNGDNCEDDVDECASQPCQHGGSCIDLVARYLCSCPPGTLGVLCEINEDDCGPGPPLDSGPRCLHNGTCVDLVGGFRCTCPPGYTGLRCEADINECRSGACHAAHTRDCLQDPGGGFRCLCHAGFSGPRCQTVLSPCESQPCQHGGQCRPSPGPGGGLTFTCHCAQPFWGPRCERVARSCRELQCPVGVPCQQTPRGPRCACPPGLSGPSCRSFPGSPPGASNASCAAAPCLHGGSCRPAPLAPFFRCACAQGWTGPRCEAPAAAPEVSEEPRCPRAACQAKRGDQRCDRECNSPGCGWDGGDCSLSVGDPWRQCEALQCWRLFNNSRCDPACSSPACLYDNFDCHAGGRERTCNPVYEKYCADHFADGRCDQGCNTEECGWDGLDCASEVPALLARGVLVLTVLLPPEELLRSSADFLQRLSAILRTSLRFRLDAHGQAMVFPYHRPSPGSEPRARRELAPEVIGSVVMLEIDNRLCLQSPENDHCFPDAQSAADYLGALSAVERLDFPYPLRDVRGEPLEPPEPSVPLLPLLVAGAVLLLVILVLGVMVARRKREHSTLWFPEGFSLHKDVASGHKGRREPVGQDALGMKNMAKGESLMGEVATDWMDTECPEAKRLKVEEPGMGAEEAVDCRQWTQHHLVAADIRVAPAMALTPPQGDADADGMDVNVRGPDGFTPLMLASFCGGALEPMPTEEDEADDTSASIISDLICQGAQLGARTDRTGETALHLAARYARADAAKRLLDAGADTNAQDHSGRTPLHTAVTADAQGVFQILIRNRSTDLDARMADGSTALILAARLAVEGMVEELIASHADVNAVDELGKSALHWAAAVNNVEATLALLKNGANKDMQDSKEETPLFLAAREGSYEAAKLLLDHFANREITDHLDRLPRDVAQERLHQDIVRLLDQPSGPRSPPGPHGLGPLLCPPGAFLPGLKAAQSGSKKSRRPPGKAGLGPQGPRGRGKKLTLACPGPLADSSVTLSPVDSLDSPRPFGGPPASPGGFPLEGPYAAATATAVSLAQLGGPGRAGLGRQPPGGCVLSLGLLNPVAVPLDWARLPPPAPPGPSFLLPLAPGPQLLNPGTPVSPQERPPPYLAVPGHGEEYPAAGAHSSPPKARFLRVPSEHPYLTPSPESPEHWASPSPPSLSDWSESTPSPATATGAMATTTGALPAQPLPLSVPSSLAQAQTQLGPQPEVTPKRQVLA
Neurogenic locus notch homolog protein 2 (Homo sapiens), sequence (Q04721 whole entry, looked up, canonical isoform): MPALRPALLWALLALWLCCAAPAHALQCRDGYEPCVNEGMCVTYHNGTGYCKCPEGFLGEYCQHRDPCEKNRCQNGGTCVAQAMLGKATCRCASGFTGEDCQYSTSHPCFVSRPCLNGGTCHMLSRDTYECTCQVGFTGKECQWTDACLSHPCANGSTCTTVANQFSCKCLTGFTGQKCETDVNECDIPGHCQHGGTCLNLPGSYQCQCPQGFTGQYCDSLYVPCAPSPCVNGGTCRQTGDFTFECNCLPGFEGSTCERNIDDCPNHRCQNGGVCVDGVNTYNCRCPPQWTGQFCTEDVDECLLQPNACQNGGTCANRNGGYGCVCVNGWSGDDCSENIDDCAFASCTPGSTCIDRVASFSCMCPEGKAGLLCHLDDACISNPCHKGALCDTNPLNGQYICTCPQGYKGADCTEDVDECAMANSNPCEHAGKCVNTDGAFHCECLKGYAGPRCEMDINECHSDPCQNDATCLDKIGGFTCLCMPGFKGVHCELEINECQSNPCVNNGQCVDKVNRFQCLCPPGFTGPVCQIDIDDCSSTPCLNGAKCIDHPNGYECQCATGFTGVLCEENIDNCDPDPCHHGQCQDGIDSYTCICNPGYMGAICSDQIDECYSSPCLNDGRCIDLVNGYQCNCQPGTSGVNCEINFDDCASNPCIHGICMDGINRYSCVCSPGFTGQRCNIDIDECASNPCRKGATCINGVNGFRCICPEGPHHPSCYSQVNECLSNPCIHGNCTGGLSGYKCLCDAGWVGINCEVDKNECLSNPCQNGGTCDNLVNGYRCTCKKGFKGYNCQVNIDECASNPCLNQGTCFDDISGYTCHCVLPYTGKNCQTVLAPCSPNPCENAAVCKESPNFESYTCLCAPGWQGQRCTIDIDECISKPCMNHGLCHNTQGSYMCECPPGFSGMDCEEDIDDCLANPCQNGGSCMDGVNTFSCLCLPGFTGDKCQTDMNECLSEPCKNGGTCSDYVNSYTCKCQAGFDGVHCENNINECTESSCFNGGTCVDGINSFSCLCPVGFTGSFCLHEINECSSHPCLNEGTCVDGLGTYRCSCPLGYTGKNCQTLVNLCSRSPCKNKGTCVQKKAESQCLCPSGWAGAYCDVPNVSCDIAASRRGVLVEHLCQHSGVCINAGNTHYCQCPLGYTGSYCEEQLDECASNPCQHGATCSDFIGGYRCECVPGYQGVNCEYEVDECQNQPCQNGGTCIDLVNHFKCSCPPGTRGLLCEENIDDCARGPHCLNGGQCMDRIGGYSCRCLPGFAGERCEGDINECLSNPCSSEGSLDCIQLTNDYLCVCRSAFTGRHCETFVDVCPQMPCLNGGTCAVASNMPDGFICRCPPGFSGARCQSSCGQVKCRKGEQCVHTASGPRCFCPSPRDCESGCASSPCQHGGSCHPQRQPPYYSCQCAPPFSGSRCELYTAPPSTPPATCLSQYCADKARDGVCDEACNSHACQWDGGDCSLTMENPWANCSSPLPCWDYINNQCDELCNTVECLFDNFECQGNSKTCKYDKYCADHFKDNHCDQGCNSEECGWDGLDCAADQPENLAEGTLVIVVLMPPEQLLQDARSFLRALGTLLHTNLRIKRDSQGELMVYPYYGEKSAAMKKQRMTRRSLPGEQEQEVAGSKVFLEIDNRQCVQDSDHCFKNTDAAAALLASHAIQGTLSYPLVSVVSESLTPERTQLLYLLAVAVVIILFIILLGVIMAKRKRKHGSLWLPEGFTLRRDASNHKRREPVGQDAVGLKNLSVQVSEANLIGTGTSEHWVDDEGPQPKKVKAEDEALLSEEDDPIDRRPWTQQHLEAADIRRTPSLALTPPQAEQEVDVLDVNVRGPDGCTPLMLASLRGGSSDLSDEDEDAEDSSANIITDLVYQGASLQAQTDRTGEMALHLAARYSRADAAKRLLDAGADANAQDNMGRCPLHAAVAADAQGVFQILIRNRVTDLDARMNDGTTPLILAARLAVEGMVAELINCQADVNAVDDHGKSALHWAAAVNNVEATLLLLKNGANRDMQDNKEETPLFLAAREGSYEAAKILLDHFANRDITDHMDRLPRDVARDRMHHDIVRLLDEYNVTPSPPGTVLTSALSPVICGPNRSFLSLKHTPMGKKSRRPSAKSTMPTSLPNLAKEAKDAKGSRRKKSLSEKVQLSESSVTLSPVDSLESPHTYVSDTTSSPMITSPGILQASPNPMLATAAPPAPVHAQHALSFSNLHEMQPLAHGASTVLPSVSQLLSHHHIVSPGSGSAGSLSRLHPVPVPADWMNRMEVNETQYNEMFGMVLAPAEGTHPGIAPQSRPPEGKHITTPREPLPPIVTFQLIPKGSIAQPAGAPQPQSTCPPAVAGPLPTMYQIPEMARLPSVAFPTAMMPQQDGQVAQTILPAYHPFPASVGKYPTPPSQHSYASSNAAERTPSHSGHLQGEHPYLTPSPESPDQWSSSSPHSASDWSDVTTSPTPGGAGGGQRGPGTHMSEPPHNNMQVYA

`CCOC(=O)C[C@H]1[C@H](OC(=O)Cc2ccc3c(c2)OCO3)[C@@H](NC(=O)c2ccccc2)c2cc(OCCCO)ccc2N1C(=O)c1ccc2ccccc2n1`: the composite z-score in experiment [1] is -0.146; in experiment [2], -0.183; in experiment [3], -0.147; in experiment [4] it was 0.352; in experiment [5], 0.671; in experiment [6] it was 0.485. Also, the composite z-score is 0.55 in experiment [7]; 0.0323 in experiment [9]; -0.175 in experiment [10]; 0.4 in [11]; 1.13 in [15]; -0.0179 in experiment [17]. For the same compound, the values for the composite z-score in experiment [18], in experiment [19] and in experiment [20] were 0.196, 0.0199 and -0.147, respectively. The z-score in experiment [8] is -4.6 (inactive); in experiment [12], -2.25 (inactive); in experiment [13] it was -1.2 (inactive); in [14], -0.433 (inactive); in experiment [16] it was 1.45 (inactive).

For the compound `C=CCNC(=O)[C@@H]1[C@H]2C(=O)O[C@H](c3ccccc3)[C@H](c3ccccc3)N2[C@H](c2ccc(O)cc2)[C@@]12C(=O)Nc1ccc(C#CCCO)cc12`, the composite z-score in experiment [1] is 0.0065; in experiment [2] it was -0.395; in [3], -0.13; in experiment [4], 0.508; in [5], -1.34; in [6] it was 1.37. Further, the composite z-score in experiment [7] was -0.353; in [9], -1.05; in [10], -0.251; in [11], -0.36; in experiment [15] it was 2.17; in [17], -0.259. Moreover, the composite z-score in experiment [18] was -1.2; in [19] it was -0.261; in [20], -0.261. The z-score in [8] is -0.0378 (inactive); in experiment [12] it was -0.328 (inactive); in experiment [13], -0.397 (inactive); in [14], -0.301 (inactive); in experiment [16], 2.31 (inactive).

Take `COCCCNC(=O)[C@@H]1c2ccccc2C(=O)N(c2ccc(C)cn2)[C@H]1c1ccc(CO)cc1`: the composite z-score was 1.02 in [1]; -1.72 in experiment [2]; -0.294 in experiment [3]; -0.286 in [4]; -1.58 in experiment [5]; 0.825 in experiment [6]. The composite z-score was -0.54 in [7]; -0.939 in experiment [9]; -0.233 in [10]; -0.0842 in experiment [11]; 0.674 in experiment [15]; 0.0748 in experiment [17]. Besides, the composite z-score in experiment [18] was -1.73; in experiment [19], -0.502; in experiment [20], -0.379. The z-score in experiment [8] was 0.183 (inactive); in [12], 0.331 (inactive); in experiment [13], -1.18 (inactive); in experiment [14] it was -0.19 (inactive); in [16], -2.29 (inactive).

As for `COCC(=C=CC[C@@H](O)c1ccccc1OCCO)C[C@@H](O)c1ccccn1`, the composite z-score in experiment [1] was -0.304; in experiment [2] it was 0.663; in [3], -0.0775; in experiment [4] it was 0.159; in experiment [5] it was 0.12; in experiment [6], 1.21. Also, the composite z-score was 1.2 in experiment [7]; -0.0376 in [9]; 0.0156 in experiment [10]; 1.29 in [11]; 2.97 in [15]; -0.0825 in experiment [17]. Besides, the composite z-score in experiment [18] was 0.416; in experiment [19] it was 0.88; in [20] it was -0.0512. Also, the z-score is -0.0964 (inactive) in [8]; -0.108 (inactive) in experiment [12]; -1.4 (inactive) in [13]; -0.856 (inactive) in [14]; -0.224 (inactive) in [16].

For the compound `COCCCNC(=O)[C@@]1(C)c2ccccc2C(=O)N(c2ccc(C)cn2)[C@H]1c1ccc(CO)cc1`, the composite z-score is -0.722 in [1]; -0.331 in experiment [2]; -0.308 in experiment [3]; -1.12 in experiment [4]; -1.15 in [5]; 0.906 in [6]. The composite z-score was 0.632 in experiment [7]; -0.892 in experiment [9]; -0.439 in experiment [10]; 0.194 in experiment [11]; 3.55 in experiment [15]; -0.428 in [17]. For the same compound, the figures for the composite z-score in experiment [18], in experiment [19] and in experiment [20] were -0.978, -0.99 and -0.427, respectively. The z-score is 0.811 (inactive) in experiment [8]; -0.435 (inactive) in [12]; -0.473 (inactive) in experiment [13]; -1.67 (inactive) in experiment [14]; 0.288 (inactive) in experiment [16].
